The results in this text go back to PubChem BioAssay AID623868 (Vanderbilt High Throughput Screening Facility, 2012).

Screen size: about 2,100 compounds; about 760 (36%) were called active.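 The calls were made as follows: active = thallium-flux fluorescence traces judged by eye to show enhanced or reduced glutamate response, manual score 1 or -1, so both directions (some results past the limit were not filed as active); inactive = the rest, including fluorescent or raised-baseline compounds.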 Only a sample is shown.

The experiment is described as follows: non-GIRK thallium flux modulation in mGlu8 cells, confirmation, counter-screen for GIRK activator project, cell-based, HEK-293 rmGlu8, no GIRK (AID 623868).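 Also: extra codes mark interference with 3 for fluorescent and 4 for baseline rise.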 As to conditions: thallium flux fluorescence, at 10 µM, actives lie on both sides, codes: 1 enhancer, -1 blocker, 0 none, thallium stimulus containing EC20 glutamate. For orientation: Counterscreens check selectivity or assay interference.
Regarding `CC(Nc1ccc(Br)cn1)c1cc(Cl)ccc1O` (centres undefined), the manual score is 0 (inactive). For `O=C(CSCC(=O)N1CCCCC1)Nc1nc(-c2ccc(Cl)s2)cs1`, the manual score was 0 (inactive). The figure for `CCN(C(=O)CN1CCN(c2ccccc2O)CC1)c1c(N)n(Cc2ccccc2)c(=O)[nH]c1=O` is 0 (inactive); for `CC(C)Oc1ccc(C2CC(=O)N(c3ccccc3)C2=O)cc1` (centres undefined) it is 0 (inactive). On to `CCn1c(SCC(N)=O)nc2c(c1=O)C1(CCCC1)Cc1ccccc1-2`, for which the manual score was 0 (inactive). For `O=S(=O)(Nc1ccc2nc(C(F)(F)F)[nH]c2c1)c1ccccc1`, the manual score is 0 (inactive). The figure for `Cc1ccc(N2C(=S)N=C(Nc3ccccc3C)C23CCOC(C)(C)C3)cc1` (centres undefined) is 1 (active); for `Cn1nc(C(F)(F)F)c2cc(NC(=O)OCc3ccc(F)cc3)sc21` it is 0 (inactive); for `O=C1Nc2ccccc2C12OCC1(CO2)COC2(OC1)C(=O)Nc1ccccc12` (centres undefined) it is 0 (inactive). The result for `Cc1ccc(Cn2c(SCC(=O)NCC3CCCO3)nc3c(sc4ccccc43)c2=O)cc1` (centres undefined) reads 0 (inactive); that for `CC1(C)CC2CC(C)(CN2c2ncnc3ccccc23)C1` (centres undefined), 0 (inactive).

In the case of `COc1ccc(/C=N/n2c(SC)nnc2-c2ccccc2)c(OC)c1OC`, the manual score is -1 (active). On to `Cc1cccc(NC(=S)N2CCC(C(=O)c3ccc(F)cc3)CC2)c1C`, for which the manual score was 0 (inactive). The result for `CCCN(CCC)CC(O)Cn1cc(/C=C/C(=O)c2cccs2)c2ccccc21` (centres undefined) reads 3 (inactive); that for `O=C(Nc1nnc(-c2ccc(Cl)cc2)o1)c1ccccc1Br`, 1 (active). Turning to `Cc1cc(C)c2oc(-c3ccc(C)c(NC(=S)NC(=O)c4cccs4)c3)nc2c1`, the manual score is 1 (active). The figure for `CCC(C)n1c(=S)[nH]c2c(sc3ccc([N+](=O)[O-])cc32)c1=O` (centres undefined) is 1 (active). The result for `OC(CN1C2=NCCCN2c2ccccc21)c1ccc(Br)cc1` (centres undefined) reads 0 (inactive); that for `Cn1c(=O)c(NCCc2ccccc2)c2c3c(cccc31)C(=O)c1ccccc1-2`, 3 (inactive); that for `O=C(NNC(=S)Nc1cccc2ccccc12)c1cccc(Br)c1`, 1 (active). The result for `CC1CCc2c(sc(NC(=O)C(=O)NCc3ccco3)c2C#N)C1` (centres undefined) reads 1 (active); that for `Cc1onc(-c2c(F)cccc2Cl)c1C(=O)OCn1nnc2ccccc2c1=O`, 0 (inactive). For the compound `Cc1cc(NC(=O)CSc2nc(C3CC3)nc3sc(C)c(C)c23)no1`, the manual score was 1 (active). For `CC(=O)Nc1ccc(Oc2ncccn2)cc1`, the manual score is 0 (inactive). The figure for `O=C(CSc1ccc(-c2ccco2)nn1)c1ccccc1` is 0 (inactive).

`COc1cc(NC(=O)CSc2nccc(C)n2)c(C)cc1[N+](=O)[O-]`: the manual score was 0 (inactive). Turning to `O=[n+]1c2c(n([O-])c3cc(F)c(N4CCCC4)cc31)CCC2`, the manual score was 3 (inactive). Regarding `Cc1cccc(C(=O)NC(=S)NNC(=O)c2cccs2)c1`, the manual score was 1 (active). The figure for `CC1Cc2ccccc2N1C(=S)NC(=O)c1ccc(Cl)cc1Cl` (centres undefined) is 1 (active).
